Only some compounds are listed: those with a hit (about 6.5% of all), similar ones and a draw of the others.
Marburg entry inh: blocks Marburg virus binding to or entry into cells; 1.8% of 300,000 active; Marburg virus pseudotyped entry inhibition, cell reporter; Potency, µM (titrated, usually from 37.8 µM), for the others: at the highest dose activity change, negative = inhibition, hits mostly inhibitors; AID 540276; calls by dose curve; tested in HEK293 cells; further: potency means the concentration at half of the fitted maximal effect
HCMV antiviral: inhibitors of human cytomegalovirus | 4.5% of 410,000 active | AID 1259415 | activity change, negative = inhibition, % at 57.5 µM | HFF cells, HCMV-luciferase reporter, 72 h; active compounds read low; in the data active means activity change below about -60%; inconclusive means no clear call, values can overlap the other calls; inactive means above about -39%
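Compounds were evaluated in HFFs infected with an HCMV luciferase reporter virus (MOI 1 PFU/cell). Luciferase in lysates collected 72 h post infection served as the replication measure.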
Vaccinia Venus: vaccinia inhibition (Venus reporter). Vaccinia virus Venus reporter expression, fluorescence. Potency, µM (series often up to 36.5 µM), without a hit: at the highest dose activity change, negative = inhibition, hits mostly inhibitors. 0.46% of 330,000 active; calls by dose curve; tested in A549 cells; further: potency means the concentration at half of the fitted maximal effect; nearly all actives have a fitted effect of over 30% in size
FMDV inh: antivirals against foot and mouth disease virus | FMDV antiviral cell-based qHTS | 1.2% of 410,000 active | Potency, µM (doses to about 57.9 µM), for inactives: at the top dose activity change, negative = inhibition, most hits filed as inhibitors; calls by dose curve; tested in HEK293T cells; further: read-out not given here; potency means the concentration at half of the fitted maximal effect; nearly all actives have a fitted effect of over 45% in size
VACV mCherry inh: inhibitors of vaccinia virus infection (mCherry reporter signal); Potency, µM (series often up to 36.5 µM), without a hit: at the highest dose activity change, negative = inhibition, actives largely listed as inhibitors; 0.63% of 310,000 active; AID 720579; Vaccinia virus mCherry reporter infection, fluorescence; calls by dose curve; tested in A549 cells; further: potency means the concentration at half of the fitted maximal effect; nearly all actives have a fitted effect of over 35% in size
LASV entry inh: blocks Lassa virus binding to or entry into cells | Lassa virus pseudotype entry inhibition, cell reporter | Potency, µM (series often up to 37.9 µM), for inactives: top-dose activity change, negative = inhibition, most hits filed as inhibitors | 1.2% of 300,000 active; calls by dose curve; tested in HEK293 cells; further: potency means the concentration at half of the fitted maximal effect; nearly all actives have a fitted effect of over 50% in size
An asterisk follows results filed as active; i = inactive; ? = inconclusive; / = no result given; ! = a repeat was not active; [ ] = another dose, or the depositor's remark. On the % scale 0 is the no-effect control and ±100 the full control effect.

SMILES	Marburg entry inh	HCMV antiviral	Vaccinia Venus	FMDV inh	VACV mCherry inh	LASV entry inh
CCn1ccc2cc(S(=O)(=O)N3CCC(C(=O)NCCOC)CC3)ccc21	/	3	4%	-14%	-11%	10%[46.1 µM]
O=c1oc2ccccc2cc1-c1ccccc1	/	-7	/	69%	/	/
OCCN1CCN(Cc2cc(Cl)c3cccnc3c2O)CC1	?	-33	/	-10%	/	?
Cc1ccc(-c2nc3cc(C(C)C)ccc3o2)cc1NC(=O)c1cc([N+](=O)[O-])ccc1N1CCOCC1	?	?	-11%	9%	-11%	-1%[46.1 µM]
CCOC(=O)C1CCN(c2c(NCc3ccc(C(=O)NCCOC)cc3)c(=O)c2=O)CC1	?	?	-17%	-13%	/	-3%
COc1ccc2cc(C(N)=O)c(=Nc3ccc(C)cc3)oc2c1	?	-83*	-6%	10%	-14%	?
O=C(CSc1nc2ccccc2[nH]1)Nc1ccccc1N1CCOCC1	8.9µM*	-6	-21%	?	i	-19%
CCOc1ccccc1NC(=O)CCN(c1ccc(C)cc1)S(=O)(=O)c1ccccc1	14µM*	?	-12%	3%	-10%	?
COc1ccc(OC)c(Nc2ncnc3ccc(Br)cc23)c1	/	-63*	/	-26%	/	/
N/C(=N\OC(=O)c1ccc(Cl)cc1Cl)c1ccccc1	?	30	/	-71%	/	8.2µM*
CSCCC1c2cccn2-c2ccccc2N1C=Nc1c(C)cccc1C (stereo not drawn)	/	16	/	/	/	/
Cc1nn(C)c(C)c1/C=C/C(=O)c1ccc(Cl)cc1Cl	?	-81*	?	?	?	?
COc1cc(Cl)c(C)cc1Nc1ncnc2c1nc1n2CCCC1	/	5	-15%	18%	i	25%[46.1 µM]
Fc1ccc(NC(=S)NNc2ncc(C(F)(F)F)cc2Cl)c(F)c1	?	-99*	-43%	-41%	-47%	?
N#Cc1c([N+](=O)[O-])cc([N+](=O)[O-])cc1S(=O)(=O)Cc1ccccc1	?	-99*	?	28µM*	?	11µM*
CCOC(=O)c1nnn(-c2nonc2-n2cccc2)c1CN1CCC(C)CC1	?	?	3%	-28%	-2%	?
O=C1C=C(c2ccccc2)C(=O)N1Nc1ccccc1	-1%	30	-16%	35µM*	-8%	?
Cc1ccc(F)cc1C(=O)N1CCC1(C)C(=O)O (stereo not drawn)	/	-25	2%	-18%	17%	/
CN(C)CCCN(C(=O)CCc1ccccc1)c1nc2ccc(F)cc2s1	-29%	-12	-12%	-15%	-12%	-18%
Oc1ccc(Cl)cc1	/	-14	-11%	-2%	-16%	/
Cc1ccc(-n2ncc3c(N4CCC(C)CC4)ncnc32)cc1C	/	-25	-9%	-50%	-3%	9%[46.1 µM]
COC(=O)CSC1=C(C#N)C(c2ccc(C)o2)CC(=O)N1 (stereo not drawn)	1.8µM*	-21	-25%	-20%	-3%	?
O=C(Nc1cccc(Cl)c1)c1ccc(NCCCN2CCOCC2)c([N+](=O)[O-])c1	10µM*	?	?	?	-15%[1.46 µM]	?
COc1cccc(/C=N/Nc2ncnc(N)c2[N+](=O)[O-])c1OC	?	/	/	-40%	/	8.2µM*
O=C(Nc1ccc2nc3n(c(=O)c2c1)CCCCC3)c1ccccc1[N+](=O)[O-]	/	-32	-1%[7.34 µM]	8%	-5%[7.34 µM]	/
SMILES	Marburg entry inh	HCMV antiviral	Vaccinia Venus	FMDV inh	VACV mCherry inh	LASV entry inh
Cc1ccc(N(CC(O)Cn2c3ccccc3c3ccccc32)S(=O)(=O)c2ccc(F)cc2)cc1 (stereo not drawn)	?	-92*	-3%[7.34 µM]	?	-1%[7.34 µM]	-19%[46.1 µM]
Cc1cc2c(nc1C)CCCN2CC(O)CN1CCN(C)CC1 (stereo not drawn)	18%[14.2 µM]	/	/	/	/	/
O=C(Nc1ccccc1F)C(=Cc1sc(N2CCOCC2)nc1-c1ccccc1)C(=O)Nc1ccccc1F	-5%[46.1 µM]	-70*	0%	0%	i	2%
NC1=NC[C@H](Cc2ccc(O)cc2)N1CCCCC1CCCCC1	/	-90*	?	?	8.9µM*	/
CC(=O)c1ccc(N2CCN(C(=O)c3n[nH]c4ccccc34)CC2)cc1	?	-1	-21%	?	-3%	-12%
COc1cc(=O)n2c(c1C(=O)N(C)Cc1nonc1C)CCN(C(=O)c1cc(C)ccc1C)CC2	/	/	-1%	-9%	-3%	/
COc1ccc(C(=O)N(Cc2ccc(C(C)C)cc2)C2CCS(=O)(=O)C2)cc1 (stereo not drawn)	?	0	-14%	-9%	-10%	-29%[46.1 µM]
Cc1cc(C)cc(C(=O)NCCc2csc(-c3ccc(C(F)(F)F)cc3)n2)c1	/	18	-7%	-23%	-13%	-17%[46.1 µM]
Cc1ccc(-c2nnc(Nc3cccc(O)c3)c3ccccc23)cc1S(=O)(=O)N1CCOCC1	/	-61*	-28%	-48%	-20%	?
CC(=O)NC(C)c1cc(Cl)c2cccnc2c1O (stereo not drawn)	/	-96*	/	-19%	/	/
COc1ccc(C=O)cc1COc1ccc([N+](=O)[O-])c(C)c1	-23%[46.1 µM]	-22	-7%	0%	-3%	31%[46.1 µM]
Cc1ccccc1-c1nc(-c2ccc(NC(=O)c3ccc4c(c3)OCO4)cc2)no1	?	-79*	/	11%	/	?
CCOC(=O)c1c(-c2ccc(-c3ccccc3)cc2)csc1NC(=O)CNCCN(C)C	?	-100*	?	-29%	10µM*	?
CC(C)COC(=O)c1cccc2c1-c1ccccc1/C2=N\O	?	-31	?	-11%	?	?
O=C(NNC(=S)Nc1ccccc1)c1ccncc1	19%	-7	3%	36%	-15%	21%
COC(=O)c1nc(NC(=O)c2ccccc2Br)n[nH]1	-14%[46.1 µM]	25	-14%	20µM*	i	-2%[46.1 µM]
Cc1ccc(Cl)cc1NC(=O)NCc1ccccn1	/	-24	/	27%	/	/
CC1=NN(c2ccccc2)C(=O)/C1=C\c1cc(C)n(-c2ccccc2)c1C	19%	?	-1%	16%	-14%	4%
O=C(CN1C(=O)C2(SCC(=O)N2c2cccc(Cl)c2)c2ccccc21)NCCc1ccccc1 (stereo not drawn)	/	-8	-21%	-9%	-21%	?
CC1CN(c2ccc(C(F)(F)F)cc2[N+](=O)[O-])CCN1S(C)(=O)=O (stereo not drawn)	-19%	-23	-19%	?	i	-3%
Cc1ccc(-c2c[n+](CC(=O)Nc3ccc(C)cc3C)c3n2CCC3)cc1	-1%[46.1 µM]	-71*	-7%[7.34 µM]	-7%	i[7.34 µM]	-18%
C[C@H](CO)N1C[C@H](C)[C@@H](CN(C)S(=O)(=O)c2ccc(F)cc2)Oc2ccc(NC(=O)Nc3ccc(C(F)(F)F)cc3)cc2C1=O	/	-15	?	?	?	/
CCOC(=O)Cc1csc(NC(=O)c2ccc(S(=O)(=O)N3CCOCC3)cc2)n1	?	11	-11%	-20%	-4%	-3%

Compound activity deposited in PubChem by National Center for Advancing Translational Sciences (NCATS).
